Results filed as inconclusive are left out. Active and inactive are the calls of the source. Calls come from the whole dose curve; as a rule, active = well fitted activation curve with a large enough effect in the signal ratio, with a control signal flat (not every such curve was filed as active); inconclusive = small, poorly fitted or top-dose-only effect, or effect the other way, or a change in a side signal; inactive = flat fitted curve, though single readings scatter; the % refers to the signal ratio.
Experiment: qHTS Assay for Identification of Small Molecule Agonists for Hypoxia Response Element Signaling Pathway (AID 914); note: % of control where 0% means no effect
Conditions: ME-180 (cervical carcinoma) HRE-bla reporter, beta-lactamase ratio, CoCl2, 17 h; activation: hits give high values
Outline: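 qHTS titration; ME-180 HRE-bla cells; EC50 CoCl2 co-treatment, 17 h at 37 degrees Celsius; CCF4 dye, ex 405nm, em 460nm and 530nm; %Activity from ratio; AC50.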

| Compound | activation |
| --- | --- |
| N=c1nc(N)nc(N)n1-c1ccc(S(N)(=O)=O)cc1 | 8.62% (inactive) |
| CN(C)Cc1ccc(O)c(CN(C)C)n1 | 2.88% (inactive) |
| COC(=O)[C@]1(C)CCC(c2ccc(C)cc2)=C(CC(=O)O)C1 | 4.66% (inactive) |
| Cc1cc(CN2CCCCC2)c(O)c(CN2CCCCC2)c1 | 2.92% (inactive) |
| CCO[P@]1(=O)OC[C@@H]2O[C@H](n3cnc4c(N)ncnc43)[C@H](O)[C@@H]2O1 | 10.2% (inactive) |
| O=C(NCCO)c1ccc(Cl)cc1 | 9.98% (inactive) |
| C/C(=N/S(=O)(=O)c1ccc(Cl)c(Cl)c1)OCC(C)(C)C | 8.96% (inactive) |
